Here are results for 62 compounds from PubChem BioAssay AID1259249 (Broad Institute, 2017).

“And” between values parts separate entries of the source, which are not always exact repeats. Equal entries are not always repeated. The whole screen tested about 86,000 compounds, of which about 220 (0.26%) were called active. Many of the other results were omitted from the sample, so actives are more common in it than they were. Values without a mark were called inactive.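 The calls were made as follows: active = mean growth activity at or below -80% and every replicate also at or below -80%; inconclusive = mean at or below -80% but some replicate above -80%; inactive = mean growth activity above -80%.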

A short description of this assay: blockers of Clostridium difficile growth – HTS, primary screen (AID 1259249).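 Also: 0% = DMSO wells and -100% = levofloxacin 16 µg/mL wells.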 The following applies: Clostridium difficile clinical isolate growth, OD600, 24 h; active compounds read low; screened at 16 µg/mL (by protocol).
Regarding `C[C@H](O)C#Cc1cnc2c(c1)C(=O)N([C@H](C)CO)C[C@@H](C)[C@@H](CN(C)C(=O)Nc1ccc(C(F)(F)F)cc1)O2`, the growth activity, negative = inhibition was 4.02%.

In the case of `COc1cccc(NC(=O)N(C)C[C@@H]2Oc3ncc(Br)cc3C(=O)N([C@@H](C)CO)C[C@H]2C)c1`, the growth activity, negative = inhibition was 4.14%.

As to `CCCC(=O)Nc1ccc2c(c1)OC[C@H](C)N(C(=O)CC)C[C@H](C)[C@@H](OC)CN(C)C2=O`, the growth activity, negative = inhibition is -5.26%.

Regarding `CN(C)C(=O)C[C@@H]1CC[C@H]2[C@@H](COC[C@H](O)CN2S(=O)(=O)c2ccccc2)O1`, the growth activity, negative = inhibition is 0.743% and 2.09%.

On to `CC(C)C#Cc1ccc2c(c1)O[C@@H](CN(C)C(=O)Nc1ccccc1)[C@H](C)CN([C@H](C)CO)S2(=O)=O`, for which the growth activity, negative = inhibition was 3.59%.

Consider `O=C(C[C@H]1C=C[C@H](NC(=O)Nc2cc(F)ccc2F)[C@@H](CO)O1)NCc1ccccn1`, for which the growth activity, negative = inhibition was -1.08%.

`O=C(c1cccc(F)c1)N1CC[C@@H]2[C@H](CO)Nc3ccc(-c4ccccc4)cc3[C@@H]21`: the growth activity, negative = inhibition was 6.91%.

On to `O=C(Nc1cc(F)ccc1F)N1C[C@H]2[C@@H](c3ccccc31)[C@@H](CO)N2CC1CCCC1`, for which the growth activity, negative = inhibition was 8.3%.

Consider `Cc1ccc(-c2ccc3c(c2)O[C@H](CN(C)C(=O)CC2CC2)[C@@H](C)CN([C@H](C)CO)S3(=O)=O)cc1`, for which the growth activity, negative = inhibition is 3.19%.

Turning to `COc1ccc(C#Cc2cnc3c(c2)C(=O)N([C@H](C)CO)C[C@@H](C)[C@H](CN(C)C(=O)Nc2cccc(OC)c2)O3)cc1`, the growth activity, negative = inhibition was -9.72%.

On to `COCC(=O)N1CC(=O)N2[C@H](C1)[C@@H](c1ccc(C#Cc3cccc(OC)c3)cc1)[C@@H]2CO`, for which the growth activity, negative = inhibition was -20.7%.

On to `COc1ccc2c3c(n(C)c2c1)[C@@H](CO)N(C)CC31CN(CC2CC2)C1`, for which the growth activity, negative = inhibition was 1.27%.

On to `CC=Cc1ccc2n(c1=O)C[C@H]1[C@H](CO)[C@@H](C(=O)NC3CCCC3)[C@@H]2N1C(=O)c1cnccn1` (mixture of isomers), for which the growth activity, negative = inhibition was 3.3%.

On to `COc1cc(C(=O)NC2CCN(C)CC2)ccc1Nc1ncc2c(n1)N(C1CCC(O)CC1)CCC(=O)N2C` (configuration not stated), for which the growth activity, negative = inhibition is -0.491%.

For `COC(=O)[C@@H]1[C@@H](CO)[C@@H]2Cn3c(ccc(-c4ccc(OC)cc4)c3=O)[C@@H]2N1S(C)(=O)=O`, the growth activity, negative = inhibition is -4.77%.

`CN1c2ccc(-c3ccccc3)cc2[C@H]2[C@H](CCN2C(=O)c2ccc3c(c2)OCO3)[C@H]1CO`: the growth activity, negative = inhibition was -20.7%.

With `O=C(C1CCOCC1)N1CC(=O)N2[C@H](CO)[C@H](c3ccc(C#Cc4cccc(F)c4)cc3)[C@H]2C1`, the growth activity, negative = inhibition is -20.7%.

`COc1ccc(S(=O)(=O)NC[C@@H]2CC[C@@H]3[C@@H](CN3Cc3cc(F)ccc3F)O2)cc1`: the growth activity, negative = inhibition is -8.36%.

As for `CCCNC(=O)N1[C@@H]2CNC[C@H]1C2c1ccc(-c2cccc(C)c2)cc1` (some centres not stated), the growth activity, negative = inhibition is -6.26% and -5.23%.

In the case of `COc1ccc(C#Cc2cccc(-c3nc(C(=O)O)cc4c3[C@@H](CCO)N(S(=O)C(C)(C)C)C4)c2)cc1OC` (some centres not stated), the growth activity, negative = inhibition was -2.07%.

Take `N#C[C@H]1[C@@H](c2ccccc2C2=CCCC2)[C@H](CO)N1C(=O)c1cccc(F)c1`: the growth activity, negative = inhibition is -5.69%.

With `COc1ccc(CN(C)C[C@@H]2OCCCC[C@@H](C)Oc3ccc(NC(=O)Nc4ccc(C(F)(F)F)cc4)cc3C(=O)N([C@H](C)CO)C[C@H]2C)cc1`, the growth activity, negative = inhibition is -85.2% (active).

For the compound `COCC(=O)N1[C@H](CO)[C@H](c2ccccc2C2=CCCCC2)[C@@H]1C#N`, the growth activity, negative = inhibition is -0.454%.

As to `COc1ccc2c3c(n(C)c2c1)[C@H](CO)N(C(=O)Cc1ccccc1)CC31CCN(C)CC1`, the growth activity, negative = inhibition was -5.17%.

Take `CC(=O)N1[C@H](CO)[C@H](c2ccccc2)[C@H]1CN(C(=O)c1ccccc1F)C(C)C`: the growth activity, negative = inhibition is 2.62%.

For `Cc1ccccc1S(=O)(=O)N1C[C@@H]2N[C@H](C1)C2c1ccc(-c2cccc(C(=O)N(C)C)c2)cc1` (some centres not stated), the growth activity, negative = inhibition is 4.24%.

On to `Cc1noc(C)c1S(=O)(=O)N(C)C[C@@H]1OCCCC[C@@H](C)Oc2ccc(NC(=O)c3ccccc3)cc2C(=O)N([C@H](C)CO)C[C@H]1C`, for which the growth activity, negative = inhibition was 5.17%.

Regarding `C[C@@H]1CCCCO[C@H](CN(C)C(=O)NC2CCCCC2)[C@H](C)CN([C@H](C)CO)C(=O)c2cc(NC(=O)c3ccncc3)ccc2O1`, the growth activity, negative = inhibition was -3.74%.

For the compound `CC=Cc1ccc2n(c1=O)C[C@H]1[C@H](CO)[C@@H](C(=O)NCCc3cn(C)cn3)[C@@H]2N1C(=O)CC` (mixture of isomers), the growth activity, negative = inhibition was 1.45%.

As for `CO[C@@H]1CN(C)C(=O)c2cc(NC(=O)C3CC3)ccc2OC[C@@H](C)N(C(=O)c2ccccc2F)C[C@@H]1C`, the growth activity, negative = inhibition was -0.472%.

As for `O=C(NCC[C@H]1CC[C@H](NS(=O)(=O)c2cccc(F)c2)[C@H](CO)O1)C1CCCCC1`, the growth activity, negative = inhibition is -5.15%.

As to `O=C(O)C[C@@H]1CC[C@H](NC(=O)CCN2CCCCC2)[C@H](CO)O1`, the growth activity, negative = inhibition is -9.12%.

Take `CCS(=O)(=O)N1CC2(CN(Cc3ccccc3)[C@@H](CO)c3c2c2ccc(OC)cc2n3C)C1`: the growth activity, negative = inhibition was 10.4%.

Consider `COc1ccccc1NC(=O)N1C[C@@H]2[C@H](c3ccccc31)[C@H](CO)N2CC1CCOCC1`, for which the growth activity, negative = inhibition was 8.14%.

On to `CNC(=O)C[C@@H]1CC[C@@H]2[C@@H](COc3ccc(NC(=O)c4ccc(F)cc4)cc3C(=O)N2C)O1`, for which the growth activity, negative = inhibition is 8.61%.

For `O=C(C[C@H]1CC[C@H]2[C@@H](COC[C@H](O)CN2C(=O)Nc2ccc(Cl)cc2)O1)NCC1CC1`, the growth activity, negative = inhibition is 7.11%.

In the case of `COc1ccc(C#Cc2ccc([C@@H]3[C@H](CO)N4C(=O)CN(C(C)=O)C[C@@H]34)cc2)cc1`, the growth activity, negative = inhibition is -6.73%.

As to `O=C(O)CCCCCCC(=O)NOCc1ccccc1`, the growth activity, negative = inhibition is -0.197%.

As for `CCCC(=O)N1CC2(CN(C(=O)NC(C)C)C2)c2c([nH]c3cc(OC)ccc23)[C@@H]1CO`, the growth activity, negative = inhibition is -10.9%.

As for `CC(C)NC(=O)N1[C@@H]2CN(C(=O)C3CCCCC3)c3ccccc3[C@@H]2[C@@H]1CO`, the growth activity, negative = inhibition is -5.28%.

On to `CN1c2ccc(-c3ccccc3F)cc2[C@H]2[C@H](CCN2C(=O)Nc2cc(F)ccc2F)[C@H]1CO`, for which the growth activity, negative = inhibition was 38.2%.

For the compound `Cc1ccccc1S(=O)(=O)NCC[C@@H]1CC[C@H](NC(=O)C2CCC2)[C@@H](CO)O1`, the growth activity, negative = inhibition is 2.36%.

For `COc1ccc2c3c(n(C)c2c1)[C@H](CO)N(Cc1ccccc1)CC31CN(C(=O)c2ccccc2F)C1`, the growth activity, negative = inhibition is 20.3%.

In the case of `COc1ccc(CN(C)C[C@H]2OCCCC[C@H](C)Oc3ccc(NS(C)(=O)=O)cc3C(=O)N([C@H](C)CO)C[C@@H]2C)cc1`, the growth activity, negative = inhibition is -0.222%.

As to `C[C@H](O)C#Cc1ccc2c(c1)O[C@@H](CN(C)C(=O)C1CCCCC1)[C@H](C)CN([C@@H](C)CO)S2(=O)=O`, the growth activity, negative = inhibition is -2.82%.

For the compound `COc1ccc2c3c([nH]c2c1)[C@H](CO)N(C(=O)Nc1ccc(F)cc1)CC31CN(S(=O)(=O)c2cccc(F)c2)C1`, the growth activity, negative = inhibition was 0.0849%.

In the case of `CN1C(=O)c2cc(NC(=O)C3CCCCC3)ccc2OC[C@H]2O[C@@H](CC(=O)NC3CCCC3)CC[C@@H]21`, the growth activity, negative = inhibition is -2.9%.

Consider `O=C(N[C@@H]1CC[C@@H](CC(=O)N2CCc3ccccc3C2)O[C@H]1CO)C1CC1`, for which the growth activity, negative = inhibition is -3.47%.

Consider `CCCNC(=O)N1CC2(C1)[C@H](c1ccccc1)[C@@H](CO)N2Cc1cccc(Cl)c1`, for which the growth activity, negative = inhibition is 17%.

As for `CN(C)CC(=O)N[C@H]1CC[C@H](CCNC(=O)C2CCCCC2)O[C@H]1CO`, the growth activity, negative = inhibition is -2.36%.

Turning to `O=C(Cc1cccnc1)N1CC(=O)N2[C@@H](CO)[C@@H](c3ccc(C#CC4CCCC4)cc3)[C@@H]2C1`, the growth activity, negative = inhibition is -15.5%.

With `CCCNC(=O)N1C[C@H](C)[C@@H](OC)CN(C)C(=O)c2ccc(NS(=O)(=O)CC(F)(F)F)cc2OC[C@@H]1C`, the growth activity, negative = inhibition was -2.19%.

On to `COCCNC(=O)C[C@H]1CC[C@@H]2[C@@H](COc3ccc(NC(=O)C4CCOCC4)cc3C(=O)N2C)O1`, for which the growth activity, negative = inhibition was -4.68%.

On to `CCNC(=O)C[C@H]1CC[C@@H]2[C@H](COc3ccc(NC(=O)Nc4cccc(Cl)c4)cc3C(=O)N2C)O1`, for which the growth activity, negative = inhibition was -2.43%.

Turning to `C/C=C/c1ccc([C@H]2[C@@H](CO)N(C(=O)CC)[C@H]2CN(C)C(=O)C2CC2)cc1`, the growth activity, negative = inhibition is -2.06%.

On to `CC=Cc1ccc2n(c1=O)C[C@H]1[C@H](CO)[C@@H](C(=O)NC3CCCC3)N(Cc3cccnc3)[C@@H]21` (mixture of isomers), for which the growth activity, negative = inhibition was 1.31%.

With `CO[C@@H]1CN(C)C(=O)c2ccc(NC(=O)Nc3cc(Cl)cc(Cl)c3)cc2OC[C@H](C)NC[C@H]1C`, the growth activity, negative = inhibition is -99.2% (active).

For the compound `C[C@@H]1CN([C@@H](C)CO)C(=O)c2cc(NS(=O)(=O)c3cn(C)cn3)ccc2O[C@@H](C)CCCCO[C@H]1CN(C)S(=O)(=O)c1cccs1`, the growth activity, negative = inhibition is 1.84%.

Consider `COc1ccccc1NC(=O)N1CC(=O)N2[C@H](C1)[C@H](c1ccc(C#Cc3ccccc3)cc1)[C@@H]2CO`, for which the growth activity, negative = inhibition is 12.6%.

For the compound `CCCC(=O)Nc1ccc2c(c1)OC[C@H](C)N(Cc1ccc(F)cc1)C[C@H](C)[C@H](OC)CN(C)C2=O`, the growth activity, negative = inhibition is -2.55%.

With `COCc1cn(CC[C@@H]2CC[C@@H](NC(=O)Nc3ccc(C(F)(F)F)cc3)[C@H](CO)O2)nn1`, the growth activity, negative = inhibition was 1.56%.

In the case of `C/C=C/c1ccc([C@@H]2[C@H](CO)N(C(=O)c3cnccn3)C23CN(C(C)=O)C3)cc1`, the growth activity, negative = inhibition was 2.93%.
